“And” between values parts separate entries of the source, which are not always exact repeats. Equal entries are not always repeated. A structure can be active in one record and inactive in another. The source made the active and inactive calls. The calls were made as follows: active = hit-call score of the fitted dose curve at least 0.9, where 1 is the maximum; inactive = score below 0.9.
assay: BSK_3C_Proliferation: Cell Proliferation Assessment in the BioMAP Diversity Plus: 3C Assay (AID 2283006); conditions: primary human endothelial cells (HUVEC);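 as to AC50: potency may reflect either rise or fall in cell number versus DMSO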
Experimental: BSK_3C is a cell-based, multiplexed-readout assay that uses umbilical vein endothelium, a human vascular primary cell, with measurements taken at 24 hours after chemical dosing in a 96-well plate.BSK_3C_Proliferation is an assay component measured in the BSK_3C assay. It measures 0.1% sulforhodamine related to cell proliferation using Sulforhodamine staining technology.Data from the assay component BSK_3C_Proliferation was analyzed into 1 assay endpoint. This assay endpoint, BSK_3C_Proliferation, was analyzed with bidirectional fitting relative to DMSO as the negative control and baseline of activity. Using a type of viability reporter, measures of total protein for gain or loss-of-signal activity can be used to understand the viability at the cellular-level. Furthermore, this assay endpoint can be referred to as a secondary readout, because this assay has produced multiple assay endpoints where this one serves a viability function. To generalize the intended target to other relatable targets, this assay endpoint is annotated to the cell cycle intended target family, where the subfamily is proliferation.
The levels of cell surface (or secreted, indicated by the prefix "s") biomarker endpoints were measured by ELISA. Overt cytotoxicity to cells in confluent adherent cultures (all systems other than the BT system) was assessed by measuring total protein levels using sulforhodamine B (SRB) staining in parallel cultures at the time of biomarker measurements, indicated as SRB endpoints. For proliferation assays for adherent cell types, individual cell types are cultured at sub-confluence and relative cell numbers quantified by SRB staining at time points optimized for each system (48 h: 3C and CASM3C systems; 72 h: BT and HDF3CGF systems; 96 h: SAg system). SRB was performed by staining cells with 0.1% SRB after fixation with 10% TCA and reading wells at 560 nm.Viability and proliferation of PBMC (T cells) was quantified by Alamar Blue reduction for the SAg and BT systems. For PBMC viability (referred to as PBMC Cytotoxicity within the assay endpoint names), cells were plated (75,000/well in a 96-well plate) and then chemical samples added for 1 h before addition of activators, SEB and TSST-1 (20 ng/mL final concentration each). Cells were incubated for 90 h. Then, Alamar Blue (20 uL/well) (Invitrogen, Cat DAL1100) was added for 6 h, and the plates were read with a fluorescence microplate reader at 546/580 nm (excitation/emission). For PBMC proliferation, cells were plated and activated as above but incubated for only 16 h prior to addition of Alamar Blue. Plates were read after 6 h.

| SMILES | AC50 | outcome |
| --- | --- | --- |
| FC(F)(I)C(F)(F)C(F)(F)C(F)(F)C(F)(F)C(F)(F)I | 12.9 µM (active) [middle of 5 runs] | – |
| C=C(C)C(=O)OCCC(F)(F)C(F)(F)C(F)(F)C(F)(F)C(F)(F)C(F)(F)F | 12.8 µM (active) | inactive |
| CCN(CC)CCNc1ccc(CNC=O)c2sc3ccc(OC)cc3c(=O)c12 | 13.8 µM (active) | – |
| c1ccc2cc3c(ccc4ccccc43)cc2c1 | 0.148 µM (active) | – |
| C[C@@H]1C[C@H]2[C@@H]3CCC4=CC(=O)C=C[C@]4(C)[C@@]3(F)[C@@H](O)C[C@]2(C)[C@@]1(O)C(=O)COP(=O)(O)O | – | inactive |
| CC(=O)CC(C)(C)O | – | inactive |
| Cc1cc(CCN2CCN(c3nsc4ccccc34)CC2)cc2c1NC(=O)CC2(C)C | 18.6 µM (active) | – |
| CCCCCCCCCCCCc1ccccc1S(=O)(=O)O | 32.3 µM (active) | – |
| CC(C)CCCCCCOC(=O)CCCCC(=O)OCCCCCCC(C)C | – | inactive |
| CC(=O)NC1(c2cccc(F)c2)CCN(CC[C@@]2(c3ccc(Cl)c(Cl)c3)CN(c3ccccc3)C(=O)CO2)CC1 | 20.8 µM (active) | – |
| CCCCCCC(=O)O | – | inactive |
| OCCC(F)(F)C(F)(F)C(F)(F)C(F)(F)C(F)(F)C(F)(F)F | 46.5 µM (active) and 56.6 µM (active) | inactive |
| CCC(C)(C)C1CCC(O)CC1 (stereo not given) | – | inactive |
| CN1CCC[C@H]1c1cccnc1 | – | inactive |
| CC(C)(C)CC(C)(C)c1ccc(O)c(-n2nc3ccccc3n2)c1 | – | inactive |
| c1ccc2c(c1)Cc1ccccc1-2 | – | inactive |
| NC(=O)N1C(=O)C(C(=O)c2cc(Cl)cs2)c2cc(F)c(Cl)cc21 (stereo not given) | 11 µM (active) | – |
| CCCCOCCO | – | inactive |
| COCC(C)OCC(C)O (stereo not given) | – | inactive |

| SMILES | AC50 | outcome |
| --- | --- | --- |
| N#C[C@@H]1CC(F)(F)CN1C(=O)CNC1CC2CCC(C1)N2c1ncccn1 (stereo not given in full) | – | inactive |
| O=C(OCCOCCOC(=O)c1ccccc1)c1ccccc1 | – | inactive |
| CCCOc1sc(C(=O)N2CCC(c3cc(CN)ccc3F)CC2)c(C)c1Br | 4.84 µM (active) | – |
| CCCCCCCC(=O)O | – | inactive |
| O=[N+]([O-])c1ccc(O)cc1 | – | inactive |
| CCCCC(CC)COC(=O)CCCCC(=O)OCC(CC)CCCC (stereo not given) | – | inactive |
| NCC(F)(F)C(F)(F)C(F)(F)C(F)(F)C(F)(F)C(F)(F)C(F)(F)F | – | inactive |
| CCCCCCCCCCCCN1CCCC1=O | 30.6 µM (active) | – |
| O=C(O)Cc1cc(I)c(Oc2cc(I)c(O)c(I)c2)c(I)c1 | 21.3 µM (active) | – |
| COC(=O)CCCCC(=O)OC | – | inactive |
| Nc1cccc2c(N)cccc12 | – | inactive |
| O=C(O)c1ccccc1C(c1ccc(O)cc1)c1ccc(O)cc1 | – | inactive |
| C#C[C@]1(O)CC[C@H]2[C@@H]3CCC4=CC(=O)CC[C@@H]4[C@H]3CC[C@@]21C | 4.1 µM (active) | – |
| OCCC(F)(F)C(F)(F)C(F)(F)C(F)(F)C(F)(F)C(F)(F)C(F)(F)C(F)(F)F | 12.7 µM (active) and 17.4 µM (active) and 19.9 µM (active) | – |
| CCCCC(CC)COC(=O)CCCCC(=O)OCc1ccccc1 (stereo not given) | – | inactive |
| COCC(C)O (stereo not given) | – | inactive |
| ClC1=C(Cl)C(Cl)(Cl)C(Cl)=C1Cl | 3.29 µM (active) | – |
| OC1CCC(C2CCCCC2)CC1 (stereo not given) | – | inactive |
| CCc1nn(C2CCCCC2)c2cc(C3(C#N)CCC(C(=O)O)CC3)ccc12 (stereo not given) | 6.36 µM (active) | – |

Source: PubChem BioAssay (EPA / NIEHS)
